# Measurements taken from the supplement of paper PMC12282887.
# ± gives the standard deviation of the averaged measurements.
# Key:
# Experiment in all cases: promoter activity interaction Z-score (Lux/OD deviation from empty-vector control); higher = stronger promoter induction by the compound
# [1] = tested on: E. coli BW25113 acrABp lux reporter
# Outline: (§1)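 At 37°C, E. coli BW25113 reporter cultures in 40 µl LB Lennox in 384-well plates were read for OD600 and luminescence every 30 min for 12 h. Windows were 0–8 h for wild type and 1–9 h for deletion strains, and wells under 10% of the median growth value were removed. The score is the Z-transformed residual of growth-normalised luminescence against a control fit.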
# [2] = tested on: E. coli BW25113 micFp lux reporter
# Outline: as §1
# [3] = tested on: E. coli BW25113 ompFp lux reporter
# Outline: as §1
# [4] = tested on: E. coli BW25113 robp lux reporter
# Outline: as §1
# [5] = tested on: E. coli BW25113 soxSp lux reporter
# Outline: as §1
# [6] = tested on: E. coli BW25113 tolCp lux reporter
# Outline: as §1
# [7] = 0.02 µg/ml, genetic background: wild type
# [8] = 0.02 µg/ml, genetic background: ΔmarA
# [9] = 0.02 µg/ml, genetic background: Δrob
# [10] = 0.02 µg/ml, genetic background: ΔsoxS
# [11] = 0.04 µg/ml, genetic background: wild type
# [12] = 0.04 µg/ml, genetic background: ΔmarA
# [13] = 0.04 µg/ml, genetic background: Δrob
# [14] = 0.04 µg/ml, genetic background: ΔsoxS
# [15] = 0.079 µg/ml, genetic background: wild type
# [16] = 0.079 µg/ml, genetic background: ΔmarA
# [17] = 0.079 µg/ml, genetic background: Δrob
# [18] = 0.079 µg/ml, genetic background: ΔsoxS
# [19] = 0.16 µg/ml, genetic background: wild type
# [20] = 0.16 µg/ml, genetic background: ΔmarA
# [21] = 0.16 µg/ml, genetic background: Δrob
# [22] = 0.16 µg/ml, genetic background: ΔsoxS
smiles,measurement,setting,value
C[C@@H](O)[C@H]1C(=O)N2C(C(=O)O)=C(SCCNC=N)C[C@H]12 [Imipenem],promoter activity interaction Z-score,[1]; [7],0.313 ± 0.12
same,promoter activity interaction Z-score,[1]; [8],1.28 ± 1.8
same,promoter activity interaction Z-score,[1]; [9],0.353 ± 0.18
same,promoter activity interaction Z-score,[1]; [10],0.0665 ± 0.11
same,promoter activity interaction Z-score,[1]; [11],0.296 ± 0.28
same,promoter activity interaction Z-score,[1]; [12],0.881 ± 0.37
same,promoter activity interaction Z-score,[1]; [13],0.492 ± 0.11
same,promoter activity interaction Z-score,[1]; [14],-0.0993 ± 0.31
same,promoter activity interaction Z-score,[1]; [15],0.282 ± 0.4
same,promoter activity interaction Z-score,[1]; [16],-0.701 ± 0.22
same,promoter activity interaction Z-score,[1]; [17],0.209 ± 0.086
same,promoter activity interaction Z-score,[1]; [18],0.325 ± 0.52
same,promoter activity interaction Z-score,[1]; [19],0.0724 ± 0.69
same,promoter activity interaction Z-score,[1]; [20],-0.226 ± 0.46
same,promoter activity interaction Z-score,[1]; [21],0.107 ± 0.094
same,promoter activity interaction Z-score,[1]; [22],0.865 ± 0.24
same,promoter activity interaction Z-score,[2]; [7],-0.142 ± 0.16
same,promoter activity interaction Z-score,[2]; [8],0.0296 ± 0.051
same,promoter activity interaction Z-score,[2]; [9],-0.0038 ± 0.09
same,promoter activity interaction Z-score,[2]; [10],-0.119 ± 0.17
same,promoter activity interaction Z-score,[2]; [11],0.0424 ± 0.3
same,promoter activity interaction Z-score,[2]; [12],0.0155 ± 0.0044
same,promoter activity interaction Z-score,[2]; [13],0.104 ± 0.069
same,promoter activity interaction Z-score,[2]; [14],-0.24 ± 0.14
same,promoter activity interaction Z-score,[2]; [15],-0.145 ± 0.082
same,promoter activity interaction Z-score,[2]; [16],-0.07 ± 0.02
same,promoter activity interaction Z-score,[2]; [17],-0.0557 ± 0.0065
same,promoter activity interaction Z-score,[2]; [18],0.206 ± 0.3
same,promoter activity interaction Z-score,[2]; [19],-0.0706 ± 0.42
same,promoter activity interaction Z-score,[2]; [20],-0.131 ± 0.072
same,promoter activity interaction Z-score,[2]; [21],-0.0161 ± 0.083
same,promoter activity interaction Z-score,[2]; [22],0.512 ± 0.49
same,promoter activity interaction Z-score,[3]; [7],0.592 ± 0.022
same,promoter activity interaction Z-score,[3]; [8],0.885 ± 0.097
same,promoter activity interaction Z-score,[3]; [9],0.602 ± 0.084
same,promoter activity interaction Z-score,[3]; [10],0.271 ± 0.35
same,promoter activity interaction Z-score,[3]; [11],0.679 ± 0.22
same,promoter activity interaction Z-score,[3]; [12],0.662 ± 0.21
same,promoter activity interaction Z-score,[3]; [13],0.743 ± 0.19
same,promoter activity interaction Z-score,[3]; [14],0.276 ± 0.85
same,promoter activity interaction Z-score,[3]; [15],0.372 ± 0.28
same,promoter activity interaction Z-score,[3]; [16],0.257 ± 0.3
same,promoter activity interaction Z-score,[3]; [17],0.789 ± 0.66
same,promoter activity interaction Z-score,[3]; [18],0.142 ± 0.038
same,promoter activity interaction Z-score,[3]; [19],0.851 ± 0.33
same,promoter activity interaction Z-score,[3]; [20],1.19 ± 0.16
same,promoter activity interaction Z-score,[3]; [21],1.34 ± 0.058
same,promoter activity interaction Z-score,[3]; [22],1.39 ± 0.5
same,promoter activity interaction Z-score,[4]; [7],0.863 ± 0.1
same,promoter activity interaction Z-score,[4]; [8],1.42 ± 0.61
same,promoter activity interaction Z-score,[4]; [9],1.13 ± 0.1
same,promoter activity interaction Z-score,[4]; [10],0.38 ± 1.6
same,promoter activity interaction Z-score,[4]; [11],1.42 ± 0.9
same,promoter activity interaction Z-score,[4]; [12],0.964 ± 0.54
same,promoter activity interaction Z-score,[4]; [13],0.862 ± 0.23
same,promoter activity interaction Z-score,[4]; [14],-0.648 ± 0.39
same,promoter activity interaction Z-score,[4]; [15],0.399 ± 0.46
same,promoter activity interaction Z-score,[4]; [16],-0.467 ± 0.12
same,promoter activity interaction Z-score,[4]; [17],-0.0634 ± 0.12
same,promoter activity interaction Z-score,[4]; [18],0.149 ± 0.0074
same,promoter activity interaction Z-score,[4]; [19],0.582 ± 0.12
same,promoter activity interaction Z-score,[4]; [20],-0.0297 ± 0.2
same,promoter activity interaction Z-score,[4]; [21],0.845 ± 0.3
same,promoter activity interaction Z-score,[4]; [22],0.155 ± 0.23
same,promoter activity interaction Z-score,[5]; [7],0.0906 ± 0.0094
same,promoter activity interaction Z-score,[5]; [8],-0.0591 ± 0.084
same,promoter activity interaction Z-score,[5]; [9],0.0225 ± 0.12
same,promoter activity interaction Z-score,[5]; [10],-0.179 ± 0.12
same,promoter activity interaction Z-score,[5]; [11],0.124 ± 0.076
same,promoter activity interaction Z-score,[5]; [12],0.161 ± 0.03
same,promoter activity interaction Z-score,[5]; [13],0.187 ± 0.23
same,promoter activity interaction Z-score,[5]; [14],-0.163 ± 0.26
same,promoter activity interaction Z-score,[5]; [15],0.146 ± 0.15
same,promoter activity interaction Z-score,[5]; [16],-0.0799 ± 0.11
same,promoter activity interaction Z-score,[5]; [17],-0.00226 ± 0.029
same,promoter activity interaction Z-score,[5]; [18],0.121 ± 0.18
same,promoter activity interaction Z-score,[5]; [19],0.0824 ± 0.27
same,promoter activity interaction Z-score,[5]; [20],-0.0185 ± 0.033
same,promoter activity interaction Z-score,[5]; [21],-0.0171 ± 0.17
same,promoter activity interaction Z-score,[5]; [22],0.177 ± 0.52
same,promoter activity interaction Z-score,[6]; [7],0.541 ± 0.2
same,promoter activity interaction Z-score,[6]; [8],0.817 ± 0.21
same,promoter activity interaction Z-score,[6]; [9],-0.144 ± 0.41
same,promoter activity interaction Z-score,[6]; [10],-0.241 ± 0.51
same,promoter activity interaction Z-score,[6]; [11],0.146 ± 1.3
same,promoter activity interaction Z-score,[6]; [12],0.917 ± 0.58
same,promoter activity interaction Z-score,[6]; [13],1.47 ± 0.4
same,promoter activity interaction Z-score,[6]; [14],-1.38 ± 0.5
same,promoter activity interaction Z-score,[6]; [15],0.00539 ± 0.13
same,promoter activity interaction Z-score,[6]; [16],-0.369 ± 0.35
same,promoter activity interaction Z-score,[6]; [17],0.295 ± 0.094
same,promoter activity interaction Z-score,[6]; [18],-0.148 ± 0.41
same,promoter activity interaction Z-score,[6]; [19],-0.803 ± 0.044
same,promoter activity interaction Z-score,[6]; [20],0.117 ± 0.52
same,promoter activity interaction Z-score,[6]; [21],0.323 ± 0.18
same,promoter activity interaction Z-score,[6]; [22],0.105 ± 0.88
